Legend:
Test in all cases: thermal shift delta Tm vs DMSO control; higher = stronger stabilization (binding)
Conditions in all cases: 12.5 µM; protein concentration 2 µM
[1] = system: LOC_OS01G57100-cb003
Summary of the method: (§1)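 Thermal shift values come from differential scanning fluorimetry on purified rice kinase domains made in E. coli, with melting temperatures obtained from Boltzmann fits. Samples of 19.5 μl held 2 μM kinase, 100 mM potassium phosphate pH 7.5, 150 mM NaCl, 10% glycerol, 5 × SYPRO Orange and compound in DMSO, and were heated from 25°C to 95°C at 0.05°C/s. Each shift is a triplicate mean relative to the DMSO-only protein sample.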

[2] = system: LOC_OS01G60330-cb001
Summary of the method: as §1

[3] = system: LOC_OS01G60700-cb002
Summary of the method: as §1

[4] = system: LOC_OS01G63280-cb003
Summary of the method: as §1

[5] = system: LOC_OS01G67340-cb003
Summary of the method: as §1

[6] = system: LOC_OS01G70970-cb002
Summary of the method: as §1

[7] = system: LOC_OS02G07810-cb001
Summary of the method: as §1

[8] = system: LOC_OS02G08530-cb003
Summary of the method: as §1

[9] = system: LOC_OS02G14120-cb001
Summary of the method: as §1

[10] = system: LOC_OS02G17970-cb001
Summary of the method: as §1

[11] = system: LOC_OS02G45750-cb003
Summary of the method: as §1

[12] = system: LOC_OS02G54510-cb004
Summary of the method: as §1

[13] = system: LOC_OS03G04050-cb001
Summary of the method: as §1

[14] = system: LOC_OS03G12390-cb001
Summary of the method: as §1

[15] = system: LOC_OS03G27990-cb004
Summary of the method: as §1

[16] = system: LOC_OS03G50450-cb001
Summary of the method: as §1

[17] = system: LOC_OS03G50810-cb003
Summary of the method: as §1

[18] = system: LOC_OS04G35114-cb001
Summary of the method: as §1

[19] = system: T1, LOC_OS04G38480-cb003
T1 sequence (whole entry): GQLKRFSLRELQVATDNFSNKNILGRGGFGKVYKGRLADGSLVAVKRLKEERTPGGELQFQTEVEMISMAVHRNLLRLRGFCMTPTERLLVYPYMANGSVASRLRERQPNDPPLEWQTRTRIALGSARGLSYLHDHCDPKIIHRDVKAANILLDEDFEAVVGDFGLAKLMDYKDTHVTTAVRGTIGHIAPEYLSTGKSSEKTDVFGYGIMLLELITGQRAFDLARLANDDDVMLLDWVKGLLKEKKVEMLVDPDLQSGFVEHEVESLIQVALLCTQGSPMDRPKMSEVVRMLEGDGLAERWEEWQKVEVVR
Summary of the method: as §1

[20] = system: T2, LOC_OS04G41100-cb001
T2 sequence (whole entry): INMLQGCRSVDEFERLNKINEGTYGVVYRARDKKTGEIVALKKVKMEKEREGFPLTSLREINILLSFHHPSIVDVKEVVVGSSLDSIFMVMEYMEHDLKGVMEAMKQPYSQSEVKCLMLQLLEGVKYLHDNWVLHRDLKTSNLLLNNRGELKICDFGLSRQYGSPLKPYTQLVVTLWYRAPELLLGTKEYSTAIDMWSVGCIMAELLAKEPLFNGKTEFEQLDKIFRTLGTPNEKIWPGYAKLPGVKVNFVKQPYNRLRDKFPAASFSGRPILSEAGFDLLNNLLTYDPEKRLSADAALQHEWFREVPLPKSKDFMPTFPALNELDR
Summary of the method: as §1
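Further: purified Escherichia coli-expressed rice kinase domain construct.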

Row | SMILES | thermal shift delta Tm [1] [°C] | thermal shift delta Tm [2] [°C] | thermal shift delta Tm [3] [°C] | thermal shift delta Tm [4] [°C] | thermal shift delta Tm [5] [°C] | thermal shift delta Tm [6] [°C] | thermal shift delta Tm [7] [°C] | thermal shift delta Tm [8] [°C] | thermal shift delta Tm [9] [°C] | thermal shift delta Tm [10] [°C] | thermal shift delta Tm [11] [°C] | thermal shift delta Tm [12] [°C] | thermal shift delta Tm [13] [°C] | thermal shift delta Tm [14] [°C] | thermal shift delta Tm [15] [°C] | thermal shift delta Tm [16] [°C] | thermal shift delta Tm [17] [°C] | thermal shift delta Tm [18] [°C] | thermal shift delta Tm [19] [°C] | thermal shift delta Tm [20] [°C]
1 | FC(F)(F)c1ccc(/C=C/c2nc(COc3ccc(CCCCn4ccnn4)cc3)co2)cc1 [Mubritinib (TAK 165)] | 0.83 | 0.99 | 0.41 | 0.22 | -0.98 | 0.3 | 0.23 | 0.63 | 0.38 | 0.37 | 0.54 | 0.1 | 0.37 | 0 | 0.51 | 0.76 | 0.3 | 0.27 | 0.25 | 0.36
2 | NC(=O)Nc1cc(-c2cccc(F)c2)sc1C(=O)N[C@H]1CCCNC1 | 4.78 | 1.93 | 0.65 | 0.86 | 0.78 | 1.89 | 1.56 | 5.46 | 8.74 | 0.89 | 1.81 | 1.91 | 0.72 | 2.87 | 3.23 | 3.98 | 4.12 | 2.52 | 2.65 | 0.96
3 | CCCCOc1c(C(=O)c2c(F)cc(C)cc2F)c[nH]c2nncc1-2 | 0.94 | 0.86 | -0.01 | 0.42 | 1.31 | 0.23 | 0.81 | 0.56 | 1.75 | 0.7 | 0.73 | 0.14 | 0.23 | 2.18 | 0.03 | -0.21 | 0.46 | 0.65 | 0.81 | 0.49

From the supplement of paper PMC9694430
